Active and inactive are the calls of the source.
Columns and labels:
Albumin (Bos taurus) = Albumin (Bos taurus) (UniProt P02769); test: bovine serum albumin binders on microarray, profiling panel, artefact control for SMM control protein annotation, biochemical, small-molecule microarray, Alexa647 label, 635/667 nm fluorescence (AID 1118); details: BSA-A647 binding, fluorescence 635 nm, higher = more signal;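 note: score merges 667 nm emission intensity and signal-to-noise per printed compound spot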
[1] = small-molecule microarray binders of probe aXIP, primary screen, biochemical, NeuroSMM set, 635/667 nm fluorescence (AID 1119); details: higher = more signal, called active from +8 up or from −8 down;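 note: probe is the protein aXip251-270 applied at 1 µg/mL to compound-printed slides; binding of probe to printed compounds measured as 667 nm fluorescence plus signal to noise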
[2] = small-molecule binders of probe aNOTCH3, primary screen, biochemical, small-molecule microarray, 635/667 nm fluorescence (AID 1120); details: higher = more signal;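 note: probe is a biotin-tagged antibody raised against NOTCH3 rather than NOTCH3 protein; score merges spot fluorescence near 667 nm with spot signal to noise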
[3] = small-molecule binders of probe aNOTCH2, primary screen, biochemical, small-molecule microarray, 635/667 nm fluorescence (AID 1121); details: higher = more signal;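 note: score merges feature fluorescence read at 667 nm with its signal to noise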
[4] = molecular target: Carbonic anhydrase 2 (Homo sapiens) (UniProt P00918); test: CAII small-molecule binders, profiling panel, biochemical, small-molecule microarray, Alexa647-labelled CAII (AID 1122); details: CAII-A647 binding fluorescence, higher = more signal
[5] = COS7 lysate on small-molecule microarray, probe aHis, 635 nm (AID 1123); details: COS7 cell lysate, fluorescence, higher = more signal;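 note: z-score combines 667nm fluorescence intensity with signal-to-noise per printed compound spot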
[6] = compound binding in COS7 lysate, probe aLAP1, primary screen, cell lysate, small-molecule microarray (AID 1124); details: probe aLAP1, fluorescence, higher = more signal;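 note: lysate comes from COS7 cells expressing LAP1 and is applied at 0.3 µg/mL; score merges spot fluorescence near 667 nm with signal-to-noise over triplicate slides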
Sam68 (KHDRBS1) = test: Sam68 small-molecule binders, primary screen, biochemical, small-molecule microarray, 635 nm fluorescence (AID 1125); details: small-molecule microarray binding, higher = more signal;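 note: score merges 667 nm channel intensity with signal to noise over triplicate slides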
[7] = tested on: Chordin-like protein 2 (CHRDL2); test: CHRDL2 small-molecule binders, primary screen, biochemical, small-molecule microarray, 635 nm fluorescence (AID 1126); details: small-molecule microarray binding, fluorescence 635 nm; higher = more signal;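 note: printed compound slides probed with Chrdl2 protein at 4 µg/mL for 1 h at 4 C; score merges 667 nm emission intensity with signal to noise over three replicate slides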
[8] = molecular target: Concanavalin-A (Canavalia ensiformis) (UniProt P02866); test: ConA small-molecule binders, primary screen, artefact control for SMM control protein annotation, biochemical, small-molecule microarray, Alexa647 label, 635 nm (AID 1127); details: ConA-A647 binding fluorescence, higher = more signal;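 note: z combines 667 nm emission intensity with signal-to-noise across three replicate slides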
Sequence of Concanavalin-A (Canavalia ensiformis) (P02866 whole entry, looked up): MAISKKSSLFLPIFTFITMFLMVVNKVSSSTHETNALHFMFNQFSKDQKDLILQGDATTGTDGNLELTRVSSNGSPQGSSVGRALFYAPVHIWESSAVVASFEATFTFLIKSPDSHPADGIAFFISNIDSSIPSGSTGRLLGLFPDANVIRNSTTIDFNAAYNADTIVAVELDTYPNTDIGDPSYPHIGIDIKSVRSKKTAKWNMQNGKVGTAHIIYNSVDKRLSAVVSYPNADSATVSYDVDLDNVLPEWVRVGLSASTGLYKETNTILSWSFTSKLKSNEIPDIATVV

Sequence of Albumin (Bos taurus) (P02769 whole entry, looked up): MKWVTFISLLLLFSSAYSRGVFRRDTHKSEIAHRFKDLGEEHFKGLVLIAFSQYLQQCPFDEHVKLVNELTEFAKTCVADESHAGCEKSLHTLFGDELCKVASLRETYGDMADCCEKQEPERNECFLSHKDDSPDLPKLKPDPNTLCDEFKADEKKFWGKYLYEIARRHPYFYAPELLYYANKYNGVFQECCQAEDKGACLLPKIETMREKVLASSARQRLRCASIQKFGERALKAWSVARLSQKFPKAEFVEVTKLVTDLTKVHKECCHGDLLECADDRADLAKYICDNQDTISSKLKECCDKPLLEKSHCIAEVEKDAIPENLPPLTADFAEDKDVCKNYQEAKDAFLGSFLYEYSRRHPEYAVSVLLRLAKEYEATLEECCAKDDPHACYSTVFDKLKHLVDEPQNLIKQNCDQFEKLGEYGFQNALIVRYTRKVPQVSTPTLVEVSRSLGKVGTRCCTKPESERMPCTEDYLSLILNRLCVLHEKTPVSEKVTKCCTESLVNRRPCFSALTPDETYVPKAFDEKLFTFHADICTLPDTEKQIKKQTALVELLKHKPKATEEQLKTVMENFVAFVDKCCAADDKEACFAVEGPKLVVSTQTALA

Row | SMILES | composite z-score (Albumin (Bos taurus)) | composite Z-score [1] | composite z-score [2] | composite z-score [3] | composite z-score [4] | composite z-score [5] | composite z-score [6] | composite z-score (Sam68 (KHDRBS1)) | composite z-score [7] | composite z-score [8]
1 | O=C(CS)NCCCCCCNC(=O)[C@H]1C[C@H]2C(=O)NCC(=O)N2[C@H]1c1cccc(OCCO)c1 | -0.509 | 0.54 (inactive) | 0.191 | -0.0995 | 0.458 | 1.37 | 0.122 | 0.221 | 0.283 | 0.966
2 | O=C1O[C@H](c2ccccc2)[C@H](c2ccccc2)N2[C@H]1[C@@H](C(=O)O)[C@]1(C(=O)Nc3ccc(C#CC4(O)CCCCCC4)cc31)[C@H]2c1ccccc1OCCO | 0.9 | 0.0463 (inactive) | 0.451 | 0.0979 | 0.487 | 1.27 | 0.774 | 1.32 | 0.0298 | 1.14
3 | C=CCNC(=O)[C@@H]1[C@H]2C(=O)O[C@H](c3ccccc3)[C@H](c3ccccc3)N2[C@H](c2ccc(OCCO)cc2)[C@@]12C(=O)Nc1ccc(C#CCNC(N)=O)cc12 | 0.567 | 0.0324 (inactive) | -0.076 | -0.13 | 0.336 | 0.813 | 0.268 | 1.33 | -0.822 | 0.6
4 | COC(=O)[C@H]1N=C(c2ccc(OCCCO)cc2)O[C@H]1c1ccccc1N=[N+]=[N-] | 0.177 | 0.408 (inactive) | 0.156 | 0.273 | 0.574 | 2.51 | 0.285 | 0.342 | 0.158 | 0.656
5 | C=CCOC(=O)[C@@H]1[C@H]2C(=O)O[C@H](c3ccccc3)[C@H](c3ccccc3)N2[C@H](c2ccc(OCCOC(=O)[C@@H]3C[C@@H]4C(=O)N[C@@H](CC(C)C)C(=O)N4[C@@H]3c3ccc(O)cc3)cc2)[C@@]12C(=O)Nc1ccc(I)cc12 | -0.766 | 0.207 (inactive) | 1.3 | 0.443 | 0.536 | 1.37 | 0.166 | 1.28 | 1.1 | 1.17
6 | O=C1OC[C@@H](c2ccccc2)n2cc(/C=C/c3ccccc3)cc21 | -0.456 | 0.597 (inactive) | -0.189 | -0.149 | 0.43 | 0.163 | -0.475 | -1.14 | -0.701 | 0.51
7 | CCCC=C(CCC)[C@@H](NC(=O)c1ccc(C(=O)OC)cc1)c1ccc(C(=O)OC)cc1 | 0.781 | 0.0466 (inactive) | 0.0847 | 0.0522 | 0.203 | 2.45 | 0.718 | 0.417 | 0.031 | 0.251
8 | CCCCCCCCCCC(O)C1C=CC2C(=O)N(C)C(=O)C2N1Nc1ccccc1 (stereo not given) | 0.0703 | 0.636 (inactive) | -0.0975 | -0.271 | -0.0594 | 0.907 | 0.478 | -1.52 | -1.84 | -0.834
9 | CCCCC(=C=CC[C@H](O)c1cccc(OCCO)c1)C[C@H](O)c1cc(Cl)cc(Cl)c1O | 0.436 | 0.41 (inactive) | -0.0288 | -0.143 | 0.465 | 0.686 | -0.151 | 1.03 | 0.0963 | 1.04
10 | [N-]=[N+]=Nc1ccccc1C[C@@]1(C(=O)NCC(O)CO)N=C(c2ccc(OCCCO)cc2)O[C@@H]1c1ccccc1N=[N+]=[N-] (stereo not given in full) | 0.874 | -0.213 (inactive) | 0.204 | 0.0124 | 0.78 | 2.25 | 1.26 | 1.12 | -0.802 | 0.902
11 | C=C1C(=O)C=C2CN(C(=O)c3ccccc3)[C@@](Cc3ccc(F)cc3)(C(=O)OC)[C@@H]12 | 1.03 | 0.114 (inactive) | 0.693 | 0.009 | 0.5 | 2.76 | 0.942 | 1.34 | -0.775 | 1.14
12 | [N-]=[N+]=NCc1ccccc1[C@H]1OC(c2ccc(OCCCO)cc2)=N[C@@]1(CCS(=O)(=O)c1ccccc1)C(=O)O | 0.952 | 0.177 (inactive) | 0.212 | -0.118 | 0.754 | 2.12 | 0.0621 | 0.367 | -0.692 | 0.399
13 | CCCCC(=C=CC[C@H](O)c1ccccc1OCCO)CCO | 0.0552 | 0.849 (inactive) | -0.16 | -0.164 | 0.524 | 1.91 | 0.0655 | 0.597 | -0.336 | -0.14
14 | [N-]=[N+]=NCc1ccccc1C[C@]1(C(=O)N2CCCCC2)COC(c2ccc(OCCCO)cc2)=N1 | 0.744 | -0.838 (inactive) | -0.159 | -0.242 | 0.375 | 1.58 | -0.44 | 1.24 | 0.0846 | 0.984
15 | COCCOC(=O)N1C(=O)[C@@]2(c3cc(C#CCNC(N)=O)ccc31)[C@H](C(N)=O)[C@H]1C(=O)O[C@H](c3ccccc3)[C@H](c3ccccc3)N1[C@@H]2c1ccc(O)cc1 | -0.153 | 0.003 (inactive) | 0.153 | 0.234 | 0.606 | 0.609 | -0.545 | -0.148 | 0.267 | -0.267
16 | CCOC(=O)C=C1C[C@@H](c2cccc([N+](=O)[O-])c2)O[C@@H](c2cccc([N+](=O)[O-])c2)O1 | 0.817 | 0.636 (inactive) | 0.13 | -0.125 | 0.425 | 2.07 | 0.863 | 1.32 | 0.338 | 1.1
17 | C=CC[C@]1(C(N)=O)N=C(c2ccc(OCCCO)cc2)O[C@H]1c1ccccc1N=[N+]=[N-] | 0.601 | 1.13 (inactive) | 0.067 | -0.0586 | 0.79 | 2.53 | 0.87 | 0.994 | 0.783 | 0.883

Row | SMILES | composite z-score (Albumin (Bos taurus)) | composite Z-score [1] | composite z-score [2] | composite z-score [3] | composite z-score [4] | composite z-score [5] | composite z-score [6] | composite z-score (Sam68 (KHDRBS1)) | composite z-score [7] | composite z-score [8]
18 | O=C1NC(=O)C2C1C=CC(C(O)C(c1ccccc1)c1ccccc1)N2Nc1ccccn1 (stereo not given) | 0.26 | -0.212 (inactive) | 0.15 | 0.256 | 0.809 | 0.899 | 0.754 | -0.0644 | 0.691 | -0.516
19 | COC(=O)C(CC#Cc1ccc2c(c1)[C@]1(C(=O)N2)[C@H](C(=O)N2CCN(c3ncccn3)CC2)[C@H]2C(=O)O[C@H](c3ccccc3)[C@H](c3ccccc3)N2[C@@H]1c1ccc(O)cc1)C(=O)OC | -0.542 | 0.939 (inactive) | 0.972 | 0.279 | 0.636 | 2.38 | 0.97 | 1.28 | 1.08 | 1.21
20 | COCCCNC(=O)[C@@]1(Cc2ccccc2I)c2ccccc2C(=O)N(Cc2ccccc2C(F)(F)F)[C@H]1c1ccc(CO)cc1 | 0.251 | 0.29 (inactive) | -0.136 | -0.148 | 0.487 | 1.85 | -0.462 | 0.302 | -1.44 | -0.375
21 | CC(C)(C)OC(=O)CC[C@]1(C(=O)N2CCOCC2)COC(c2ccc(OCCCO)cc2)=N1 | 0.947 | -0.124 (inactive) | -0.0387 | -0.129 | 0.853 | 2.85 | -0.494 | 0.836 | -1.17 | 0.0647
22 | CC(C)C[C@@H]1NC(=O)[C@H]2C[C@@H](C(=O)O)[C@@H](c3cccc(OCCO)c3)N2C1=O | -0.371 | -0.12 (inactive) | -0.0014 | -0.0761 | 0.265 | 1.38 | 0.327 | 0.531 | 1.12 | 0.587
23 | Cc1ccc(S[C@]2(C(=O)NCCN3CCOCC3)CC(=O)N(C(C)C)[C@@H]2c2ccc(CO)cc2I)cc1 | -0.233 | 0.289 (inactive) | -0.0111 | -0.0391 | 0.288 | 1.19 | 0.933 | 0.949 | -0.975 | -0.452
24 | O=C(N1CCOCC1)[C@]1(CCS(=O)(=O)c2ccccc2)N=C(c2ccc(OCCCO)cc2)O[C@@H]1c1ccccc1 | 1.03 | 1.35 (inactive) | 0.149 | -0.0256 | 0.441 | 2.86 | 0.473 | 1.31 | -0.62 | 1.21
25 | CC(CO)N1C(=O)[C@@H]2[C@H]3C(=O)OCC=C[C@H]3OC23C=CCN(c2ccc4ccccc4c2)C(=O)[C@@H]13 (stereo not given in full) | 0.876 | 0.0987 (inactive) | -0.381 | -0.132 | 0.324 | -0.312 | -0.139 | -0.892 | -1.66 | -0.387
26 | C=CCNC(=O)[C@@H]1[C@H]2C(=O)O[C@H](c3ccccc3)[C@H](c3ccccc3)N2[C@H](c2ccc(OCCO)cc2)[C@@]12C(=O)N(C(=O)OCCOC)c1ccccc12 | 0.258 | 1.01 (inactive) | -0.0362 | -0.0432 | 0.589 | 2.37 | 0.67 | 1.29 | 0.389 | 1.03
27 | O=C/C=C/c1ccc(-c2ccccc2)cc1 | -1.04 | -0.646 (inactive) | -0.172 | -0.0843 | -0.202 | -0.327 | 1.35 | -0.789 | 0.438 | -0.518
28 | COC(=O)C1=CC(c2ccc(CO)cc2)=CC(C2CC2)N(Cc2cc3c(cc2Br)OCO3)C=C1C(=O)OC (stereo not given) | 0.861 | 2.69 (inactive) | 0.448 | 0.165 | 0.814 | 2.82 | 1.24 | 1.31 | 0.0562 | 1.19
29 | CCCCCN1CC=CC23O[C@@H]4/C=C\CCCOC(=O)C4[C@H]2C(=O)N(CCCCCO)[C@@H]3C1=O (stereo not given in full) | -0.191 | -0.594 (inactive) | -0.233 | -0.182 | 0.777 | -1.89 | -0.682 | -0.178 | -0.801 | -0.691
30 | COCCCNC(=O)[C@@]1(Cc2ccccc2I)c2ccccc2C(=O)N(Cc2ccccc2OC)[C@H]1c1ccc(CO)cc1 | -0.685 | 0.0679 (inactive) | -0.134 | -0.14 | 0.542 | 2.31 | -0.143 | 0.614 | -1.82 | 0.911
31 | COc1ccc([Si](C)(C)[C@H]2[C@H](CC(=O)N3CCC[C@H]3CO)O[C@@]3(C(=O)N(C)c4ccccc43)[C@@H]2C)cc1 | 0.728 | 1.38 (inactive) | 0.103 | -0.103 | 0.487 | 0.459 | 0.378 | 0.646 | 0.808 | 0.119
32 | COc1c(C)cc(-c2cc3c(c(CCc4ccccc4)n2)[Si](C(C)C)(C(C)C)O[C@H]3c2ccccc2)cc1C | -0.0598 | 0.123 (inactive) | -0.0728 | -0.14 | -0.121 | 0.463 | -0.153 | -0.423 | -0.2 | 0.398
33 | COC(=O)C(CC#Cc1ccc2c(c1)[C@]1(C(=O)N2)[C@H](C(=O)N2CCCCCCC2)[C@H]2C(=O)O[C@H](c3ccccc3)[C@H](c3ccccc3)N2[C@@H]1c1ccc(OCCO)cc1)C(=O)OC | 0.844 | 10.3 (active) | 2.18 | 1.19 | 1.12 | 5.47 | 0.497 | 1.33 | 1.57 | 1.18

Source: PubChem BioAssay
